Compound activity deposited in PubChem BioAssay by National Center for Advancing Translational Sciences (NCATS).
GoLoco inh red = qHTS Assay for Inhibitors of RGS12 GoLoco Motif Activity (Red Fluorophore) | Potency, µM (highest dose often 61.6 µM), for the others: at the top dose activity, negative = inhibition, most hits filed as inhibitors | Guanine nucleotide-binding protein G(i) subunit alpha-1 (Homo sapiens), P63096 | 230,000 compounds, 0.44% hits | Gai1:RGS12 GoLoco peptide FP, rhodamine, 10 min; active = well fitted inhibition curve with a large enough effect, not every such curve was filed as active; inactive = no such curve, though single readings can be large or run the other way; note: potency is the fitted concentration of half-maximal effect; nearly all actives have a fitted effect of over 30% in size
ALDH1A1 block = qHTS Assay for Inhibitors of Aldehyde Dehydrogenase 1 (ALDH1A1); Aldehyde dehydrogenase 1A1 (Homo sapiens), P00352; Purified ALDH1A1, NADH fluorescence, propionaldehyde substrate; Potency, µM (highest dose often 75.3 µM), inactives show top-dose activity, negative = inhibition, most hits filed as inhibitors; 220,000 compounds, 7.3% hits; AID 1030, 2008; active = well fitted inhibition curve with a large enough effect, not every such curve was filed as active; inconclusive = small, poorly fitted or top-dose-only effect, or another doubt; inactive = no such curve, though single readings can be large or run the other way;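 note: potency is the fitted concentration of half-maximal effect; plate controls were no enzyme wells and a reference inhibitor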
Sfp PPTase inh = qHTS Assay for Inhibitors of Bacillus subtilis Sfp phosphopantetheinyl transferase (PPTase); Potency, µM, for inactives: largest response in the series, negative = inhibition, most hits filed as inhibitors; 310,000 compounds, 3.5% hits; AID 1490, 2009; Biochemical Sfp PPTase activity, qHTS; 4'-phosphopantetheinyl transferase ffp (Bacillus subtilis), Q9F4F7;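 note: the enzyme is Sfp with the accession as filed and its product quenches rhodamine fluorescence; potency is the fitted concentration of half-maximal effect; 0% = enzyme reaction without inhibitor and -100% = no enzyme wells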
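Compounds were incubated with enzyme (final 15 nM) for 15 min at room temperature before substrate addition started the reaction. Fluorescence at 525 nm excitation, 598 nm emission was recorded immediately and after 30 minutes.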
KDM4E inh = qHTS Assay for Inhibitors of Human Jumonji Domain Containing 2E (JMJD2E); JMJD2E catalytic domain, FDH-coupled NADH fluorescence (FDH is formaldehyde dehydrogenase); Potency, µM (highest dose often 57.1 µM), inactives show at the highest dose activity change, negative = inhibition, most hits filed as inhibitors; 230,000 compounds, 1.6% hits; active = well fitted inhibition curve with a large enough effect, not every such curve was filed as active; inconclusive = small, poorly fitted or top-dose-only effect, or another doubt; inactive = no such curve, though single readings can be large or run the other way;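 note: potency is the fitted concentration of half-maximal effect; 0% = wells with enzyme and -100% = buffer wells without enzyme; nearly all actives have a fitted effect of over 50% in size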
Target sequence (B2RXH2 1-337 limits assumed): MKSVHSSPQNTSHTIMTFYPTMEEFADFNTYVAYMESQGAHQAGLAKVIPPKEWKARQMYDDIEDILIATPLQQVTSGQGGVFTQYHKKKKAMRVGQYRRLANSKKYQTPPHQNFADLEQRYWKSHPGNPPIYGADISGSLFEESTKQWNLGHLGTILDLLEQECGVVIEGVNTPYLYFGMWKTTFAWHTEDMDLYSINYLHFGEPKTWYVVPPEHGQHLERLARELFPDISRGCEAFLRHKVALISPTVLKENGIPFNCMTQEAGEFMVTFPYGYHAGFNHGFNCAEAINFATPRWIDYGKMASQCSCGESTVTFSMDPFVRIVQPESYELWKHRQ
FBPA coupling cs = qHTS Assay for Inhibitors of Fructose-1,6-bisphosphate Aldolase from Giardia Lamblia: Coupling assay counterscreen | coupling enzyme system counterscreen, AmpLite Red fluorescence | activity change, negative = inhibition, % at 58.2 µM, hits read low | 290,000 compounds, 0.67% hits; in the data active = activity change below about -30%
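Fluorescence at 525 nm excitation and 598 nm emission measured inhibition of the coupled detection system without aldolase. Compounds (at 57.5 uM final) were preincubated 10 min at room temperature with coupling enzyme reagent before a 20 min substrate/AmpLite Red step.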
NPSR antagonist = qHTS Assay for Antagonists of the Neuropeptide S Receptor: cAMP Signal Transduction; AID 1461, 2008; CHO-NPSR cells, cAMP TR-FRET, antagonist mode; Potency, µM (series often up to 38.3 µM), inactives show at the top dose activity change, negative = inhibition, hits mostly inhibitors; Q6W5P4; 220,000 compounds, 1% hits; note: potency is the fitted concentration of half-maximal effect; nearly all actives have a fitted effect of over 50% in size
Target sequence (Q6W5P4 whole entry, looked up): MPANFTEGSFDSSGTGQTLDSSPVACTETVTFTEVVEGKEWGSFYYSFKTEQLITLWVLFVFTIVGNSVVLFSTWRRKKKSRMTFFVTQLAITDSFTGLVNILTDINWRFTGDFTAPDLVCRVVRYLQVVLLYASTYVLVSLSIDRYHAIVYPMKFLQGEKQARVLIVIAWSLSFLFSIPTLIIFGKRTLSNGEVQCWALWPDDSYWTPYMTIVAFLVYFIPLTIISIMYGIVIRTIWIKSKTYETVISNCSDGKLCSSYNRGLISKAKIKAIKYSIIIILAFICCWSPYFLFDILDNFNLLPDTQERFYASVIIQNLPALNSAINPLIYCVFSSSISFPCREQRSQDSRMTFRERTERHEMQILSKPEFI
Numbers without * were called inactive; ? = inconclusive; nt = no result given; ! = a repeat was not active; [ ] = dose if it differs, or a comment. Compounds with a hit are over-represented: about 8.5% of the library has one in this group of screens. Unless noted, calls come from the whole dose curve; as a rule, active = well fitted curve in the direction sought with a large enough effect; inconclusive = small, poorly fitted or top-dose-only effect, or another doubt; inactive = no such curve, though single readings can be large; an effect the other way counts as inactive or inconclusive. Unless noted, % is set by controls: 0 for no effect and ±100 for the full control effect.

SMILES	GoLoco inh red	ALDH1A1 block	Sfp PPTase inh	KDM4E inh	FBPA coupling cs	NPSR antagonist
Cc1ccccc1C(=O)NCCCn1ccnc1	nt	nt	13%	nt	-1	nt
O=C(NCc1ccco1)C1CCC(CNS(=O)(=O)c2cccc3cccnc23)CC1 (stereo unspecified)	15%	13µM*	16%	-2%	3	-11%[46.1 µM]
CCNc1nc(-c2cc(C)n(Cc3ccco3)c2C)cs1	89%	?	22µM*	5%	-14	-20%
COc1ccc(NC(=O)CSc2nnc(C)n2Cc2ccccc2)cc1	-14%	-4%	14%	-6%	3	?
CCC(CO)N=C1CC(C)(C)CC(=O)/C1=C(/O)CCCN1C(=O)c2ccccc2C1=O (stereo unspecified)	79%	-3%	?	-8%	2	1%
COc1ccc(Nc2nnc(-c3ccc(C)cc3)c3ccccc23)cc1C(=O)N1CCCCC1	15%	?	-28%	?	0	?
OC(CN1CCCCC1)Cn1c2ccccc2c2cc(Br)ccc21 (stereo unspecified)	nt	nt	-9%	nt	2	nt
C=C1CCN(C(Cc2ccccc2)C(=O)NCc2ccc(Cl)cc2)S(=O)(=O)c2ccccc21 (stereo unspecified)	nt	nt	4%	nt	0	nt
Cc1ccc(Nc2nc(OC(C(F)(F)F)C(F)(F)F)nc(N3CCOCC3)n2)cc1	6%	11%	32%	10%	-9	?
CC(C)(C)c1nnc(N/N=C/c2ccc(Br)cc2)n(N)c1=O	4%	0%	?	-8%	2	0%
Cc1ccc(SCCNS(=O)(=O)c2ccc(F)cc2)cc1	14%	16µM*	10%	-1%	-2	-13%[46.1 µM]
CCC(C)NC(=O)c1ccccc1NC(=O)CN1C(=O)c2ccccc2S1(=O)=O (stereo unspecified)	-2%	-5%	-10%	10%	-2	26%[46.1 µM]
CN1CCN(c2ncc3nc(-c4cccc(C#N)c4)c(=O)n(C)c3n2)CC1	1%	?	2%	nt	1	nt
O=C(NCCc1cccs1)C1CC(c2c(Cl)cccc2Cl)=NO1 (stereo unspecified)	-12%	-1%	-9%	-2%	1	-13%[46.1 µM]
CCOC(=O)Cn1nnnc1C(CC)N(Cc1cc2c(C)cc(C)cc2[nH]c1=O)C1CCCC1 (stereo unspecified)	3%	18µM*	10%	-6%	-3	-3%[46.1 µM]
Cc1nc(NC(=O)/C=C/c2ccco2)sc1C	-8%	-12%	71µM*	?	2	12%
COc1ccc(CCn2c(Br)nc3c2c(=O)[nH]c(=O)n3C)cc1	-13%	6%	5%	5%	5	-1%[46.1 µM]
O=C1c2ccccc2CCC1CNCCc1ccc(O)cc1 (stereo unspecified)	-10%	?	56µM*	nt	nt	nt
O=C(/C=C/c1ccc(Br)cc1)c1ccc(NC2=NCCCS2)cc1	17%	12%	40µM*	6%	-11	?
CCC(C(=O)N1CCN(c2ccccc2OC)CC1)c1ccccc1 (stereo unspecified)	-3%	40µM*	-8%	-2%	15	-8%
COc1cccc2c(=O)n(CC(=O)N3CCCc4ccccc43)ccc12	13%	10µM*	15%	?	0	-9%[46.1 µM]
COc1ccc(NC(=O)CN2C(=O)COc3ccc(S(=O)(=O)N4CCOCC4)cc32)cc1Cl	nt	nt	7%	nt	1	nt
O=C(N/N=C/c1cccs1)c1[nH]ncc1Br	nt	nt	13%	nt	13	nt
O=C1NC(=O)c2cc(Nc3ccccc3)c(Nc3ccccc3)cc21	13%	?	7%	?	2	13µM*
O=C(CC(=O)Nc1cc(Cl)ccc1Cl)Nc1cc(Cl)ccc1Cl	nt	nt	8%	nt	1	nt
SMILES	GoLoco inh red	ALDH1A1 block	Sfp PPTase inh	KDM4E inh	FBPA coupling cs	NPSR antagonist
CC(C)=CCC/C(C)=C/CC/C(C)=C/CC/C(C)=C/CC1=C(C)C(=O)c2ccccc2C1=O	12%	nt	?	-7%	-34*	-8%
CCCC(=O)N(C1CC(C)C(C#N)(C#N)C1(C#N)C#N)N(C)C (stereo unspecified)	11µM*	nt	1.8µM*	4%	0	-58%
COc1cc(OC)c2c(c1C(CCN1CCCC1)c1ccc(N(C)C)cc1)OC(=O)CC2c1ccc(N(C)C)cc1 (stereo unspecified)	nt	nt	-16%	nt	0	nt
O=C(Nc1nc(=S)ss1)c1c(F)cccc1F	3%	22µM*	22µM*	2%	1	1%[46.1 µM]
CC(C)(C)c1ccc(C2=NC(=O)C(CC(=O)O)S2)cc1 (stereo unspecified)	25%	nt	50µM*	-18%	1	11%
O=C(N/N=C/c1ccc(N2CCOCC2)o1)c1ccccc1[N+](=O)[O-]	-20%	?	16µM*	?	-6	-18%
CN1CCc2c(sc3c2c(=O)n(-c2ccccc2)c2n[nH]c(=S)n32)C1	-4%	?	40µM*	-14%	0	-12%[46.1 µM]
CCOC(=O)c1cccc(NC(=O)/C=C/c2ccc3c(c2)OCO3)c1	9%	?	79µM*	?	-2	-15%
Cc1cccc(NC2=C(NC(=O)c3ccccc3)C(=O)c3ccccc3C2=O)c1	16%	25µM*	20µM*	-17%	-41*	-28%
O=C(NCCN1CCCCCC1)C1CCCN1S(=O)(=O)c1cccc2nsnc12 (stereo unspecified)	1%	nt	1%	-16%	2	15%
COc1ccc(C2C(C(=O)N3CCOCC3)c3ccccc3C(=O)N2c2ccc(OC)cc2)cc1 (stereo unspecified)	-3%	14µM*	15%	15%	2	-11%[46.1 µM]
CC1(C)CC(=O)C(N=Nc2ccc(-c3ccccc3)cc2)=C(O)C1	6%	?	25%	10%	2	2%
Cc1cc(S(=O)(=O)NCC(C)C)ccc1OCC(=O)NCC1CCCO1 (stereo unspecified)	12%	0%	1%	0%	6	16%
CCOC(=O)CSc1nnc(-c2ccc(OC)cc2)n1CC	4%	2.5µM*	20%	6%	1	-16%[46.1 µM]
C[C@H](CN(C)C)C(O)(c1ccccc1)c1ccccc1	1%[14.2 µM]	16%[13.5 µM]	nt	nt	nt	nt
COc1cc(OC)cc(C(=O)NNC(=S)Nc2ccccc2OC)c1	6%	22µM*	3%	1%	4	-5%
O=[N+]([O-])c1cccc(S(=O)(=O)NCCNS(=O)(=O)c2cccc([N+](=O)[O-])c2)c1	nt	nt	10%	nt	nt	nt
Cc1ccc(-c2cnn(-c3ccccc3)c2N)cc1	nt	nt	14%	nt	-2	nt
COc1ccc2[nH]c(C)c(CCN3C(=O)C4C5C=CC(C5)C4C3=O)c2c1 (stereo unspecified)	13%	13µM*	23%	1%	1	-18%[46.1 µM]
Cc1nc(CCNC(=O)CC2C(=O)NCCN2Cc2ccc(F)cc2)sc1C (stereo unspecified)	-10%	?	32µM*	-18%	-6	-5%
CCn1cc(/C=C(\NC(=O)c2ccccc2)C(=O)NCCCN2CCOCC2)c2ccccc21	nt	nt	-2%	nt	nt	nt
CC1(C)Cc2c(c(N3CCOCC3)nc3sc(C(=O)Nc4ccc(Cl)cc4)c(N)c23)CO1	nt	nt	32µM*	nt	-5	nt
CC1(C)CNC(=O)c2sc(NC(=O)c3ccccc3)nc2C1	1%	?	14%	?	-1	-16%
O=C(C[n+]1ccc(C(=O)NCc2ccccc2)cc1)c1ccc(OC(F)F)cc1	9%	?	-16%	?	2	8%
